Compound activity (PubChem BioAssay)
GDH-TPI counter-1 = inhibits GDH-TPI coupling enzymes, artifact for Mtb FBA screen. GDH-TPI coupled enzyme counterscreen, NADH absorbance. inhibition, % at 4.8 µM. hit rate 1.2% among 360,000. AID 588335; in the data active = inhibition above about 30%;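 also: 0% = DMSO wells and 100% = wells lacking the enzyme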
Rv3671c inh = inhibitors of M. tuberculosis serine protease Rv3671c. P9WHR9. inhibition, % at 5.96 µM. hit rate 0.048% among 320,000. AID 2606; in the data active = inhibition above about 38%;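 also: extracellular domain of Rv3671c used as enzyme; 0% = enzyme with DMSO and 100% = no enzyme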
Mtb betalactam = beta-lactam sensitization of Mtb H37Rv; M. tuberculosis H37Rv growth with meropenem, percent inhibition; inhibition, % at 25 µM; hit rate 0.27% among 330,000; call rule not given here;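 also: growth measured after seven days incubation then overnight dye step; 0% = bacteria only wells and 100% = bacteria with antibiotic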
FBA Mtb inh = inhibits M. tuberculosis FBA enzyme | inhibition, % at 1 µM | purified M. tuberculosis FBA, fluorescence read-out | AID 588726 | hit rate 2.3% among 360,000;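 also: 0% = vehicle and 100% = reference inhibitor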
Mtb UGM inh = Mtb UDP-galactopyranose mutase inhibition. P9WIQ1. purified UGM, fluorescence polarization probe displacement. inhibition, % at 10 µM. hit rate 0.06% among 320,000. AID 504406; in the data active = inhibition above about 10%, passing the limit was not always enough
Target sequence (P9WIQ1 whole entry, looked up): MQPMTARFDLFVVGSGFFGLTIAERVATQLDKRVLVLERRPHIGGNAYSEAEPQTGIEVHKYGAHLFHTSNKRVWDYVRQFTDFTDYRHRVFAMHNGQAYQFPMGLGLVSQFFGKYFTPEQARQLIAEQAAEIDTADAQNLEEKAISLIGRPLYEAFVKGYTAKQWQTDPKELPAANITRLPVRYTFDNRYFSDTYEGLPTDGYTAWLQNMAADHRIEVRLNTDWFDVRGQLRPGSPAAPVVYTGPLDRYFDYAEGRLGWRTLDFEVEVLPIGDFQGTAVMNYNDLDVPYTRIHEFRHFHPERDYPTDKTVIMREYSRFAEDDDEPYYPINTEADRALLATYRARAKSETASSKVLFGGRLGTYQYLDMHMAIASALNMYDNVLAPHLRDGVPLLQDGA
Mtb FBA inh conf = Mtb FBA inhibition, confirmed | shares compounds with FBA Mtb inh | purified M. tuberculosis FBA, fluorescence read-out | inhibition, % at 1 µM | hit rate 78% among 5,600 | AID 651616;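 also: 0% = vehicle wells and 100% = reference inhibitor wells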
GDH-TPI counter-2 = inhibits GDH-TPI coupling enzymes, flagging Mtb FBA hits | GDH-TPI coupled enzyme counterscreen, fluorescence | hit rate 81% among 5,600 | shares compounds with FBA Mtb inh | AID 652141 | inhibition, % at 1 µM; in the data active = inhibition above about 10%
Numbers without * were called inactive; . = no result given; + = active, no number. Compounds with a hit are over-represented: about 3.5% of the library has one in this group of screens. Rule as the data show it, unless noted: active = inhibition above about 27%; inactive = the rest.

SMILES	GDH-TPI counter-1	Rv3671c inh	Mtb betalactam	FBA Mtb inh	Mtb UGM inh	Mtb FBA inh conf	GDH-TPI counter-2
COc1ccccc1-c1ccc(/C=N/O)o1	27	3	-8	4	-2	.	.
CC(C)(C)OC(=O)N1CCC2(CC1)Oc1ccc(F)cc1C(=O)C21CC(c2ccccc2)=NO1 (configuration not stated)	13	5	68	-1	4	.	.
CC(C)(C)c1ccc(C(CC(=O)O)NC(=O)c2ccccc2F)cc1 (configuration not stated)	6	6	-5	0	3	.	.
S=c1[nH]nc(COc2ccc(Cl)cc2Cl)n1-c1ccccc1	14	0	-3	3	0	.	.
Cc1cc(NC(=O)CSc2nnc(-c3ccccc3)n2Cc2ccco2)no1	6	-11	5	-6	0	.	.
COCCCNC(=O)c1cc2c(-c3cccc(OC)c3)nn(C)c2s1	11	-9	-11	89*	2	119*	107*
O=C(O)CCNC(=O)COc1ccc2c3c(c(=O)oc2c1)CCCC3	2	.	1	66*	4	40*	35*
CCOc1ccc(-c2nnc(-c3cccs3)o2)cc1	8	-3	11	75*	-1	54*	46*
O=C1C2C3C=CC(O3)C2C(=O)N1N=Cc1ccc2c(c1)OCO2 (configuration not stated)	11	.	.	0	.	.	.
Cc1ccc(NC(=O)c2sc3nc(N4CCOCC4)c4c(c3c2N)CCCC4)cc1	12	.	.	7	.	.	.
c1cc(-c2ccsc2)n2ccnc2c1	5	.	.	56*	.	172*	137*
Cc1c(C)c2ccc(OCC(=O)N3C[C@H]4C[C@@H](C3)c3cccc(=O)n3C4)cc2oc1=O	23	-7	-1	60*	1	-8	-6
Cc1csc2ncc(C(=O)NCCc3ccccc3)c(=O)n12	29	6	-6	52*	2	122*	104*
Cn1c2ccccc2c(=O)c2ccc(C#CC3(N)CCCCC3)cc21	3	-2	98	92*	-1	35*	19*
Oc1ccc(-c2nc3ccccc3s2)cc1	12	10	82	94*	1	75*	63*
Cc1ccc(C2C3=C(CC(C)(C)CC3=O)Nc3n[nH]c(C)c32)cc1 (configuration not stated)	21	-1	-10	28*	0	109*	94*
O=C(N/C(=C\c1cccc([N+](=O)[O-])c1)C(=O)N1CCOCC1)c1ccco1	20	-1	-4	65*	-4	176*	142*
Cc1ccc2nc(-c3ccc(C#N)cc3)c(Cc3ccccc3C(F)(F)F)n2c1	.	.	.	78*	.	29*	27*
CCc1cc2c(=O)c(-c3nc4ccccc4n3C)c(COCC(=O)O)oc2cc1O	20	3	9	-2	-2	.	.
COc1ccc2c(c1)C1=C(CC2)C(c2ccc(C)cc2)NC(=S)N1 (configuration not stated)	0	-13	-3	1	0	.	.
Cc1c(OCC(=O)N2CCC(C(N)=O)CC2)ccc2c1oc(=O)c1ccccc12	15	1	-2	28*	-1	130*	101*
CCCN1CCN(C(=O)Cn2nc(C)n3c(cc4c(OC)cccc43)c2=O)CC1	-3	.	.	86*	.	169*	113*
N#Cc1c(N)n(-c2ccccc2N)c2nc3ccccc3nc12	14	-50	-5	0	-3	.	.
COC(=O)C1=CN(Cc2ccc(OC)cc2)C=C(C(=O)OC)C1c1cccs1	-2	2	-3	71*	3	7	7
FC(F)(F)c1nc2nncn2c2c1CCCCC2	12	-10	-5	35*	-1	133*	117*
CC1CCCCN1C(=O)COC(=O)C1CCN(S(=O)(=O)c2ccc3c(c2)OCCO3)CC1 (configuration not stated)	-3	-5	-4	6	0	.	.
O=S(=O)(Nc1nc2ccccc2nc1Nc1ccc(N2CCOCC2)cc1)c1cc(Cl)ccc1Cl	0	3	0	1	0	.	.
CC(C)c1nc(NCC2CCCO2)c(C#N)c2c1COC(C)(C)C2 (configuration not stated)	8	-2	10	55*	-3	123*	101*
Cc1ccc(S(=O)(=O)N(Cc2cc3cccc(C)c3[nH]c2=O)c2ccccc2)cc1	-2	9	-6	-3	-1	.	.
